A selection: hits, their analogues and other compounds. The true share with any hit is near 0.84%.
DTT redox prof: compounds producing H2O2 with reducing agent – biochemical, NIH compound library profiling, artefact control for MLSCN library redox annotation, primary screen; DTT-dependent redox cycling H2O2, phenol red/HRP absorbance; 100% = 100 µM peroxide control, 0% = buffer; activation, % at 10 µM; hit rate 0.03% among 200,000;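 active = activation of at least 50% relative to the plate's high and low controls in the primary single-dose screen; inactive = activation below 50%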;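 note: compound incubated with DTT at 0.8 mM final as the reducing agent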
p97 ATPase inh: inhibitors of human p97 ATPase, primary screen, biochemical; hit rate 0.42% among 220,000; Transitional endoplasmic reticulum ATPase (Homo sapiens), P55072; recombinant p97 ATPase, Kinase-Glo ATP luminescence, 3 h; inhibition, % at 8 µM; in the data active = inhibition above about 15%;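 note: 0% = DMSO vehicle and 100% = wells lacking enzyme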
Target sequence (P55072 whole entry, looked up): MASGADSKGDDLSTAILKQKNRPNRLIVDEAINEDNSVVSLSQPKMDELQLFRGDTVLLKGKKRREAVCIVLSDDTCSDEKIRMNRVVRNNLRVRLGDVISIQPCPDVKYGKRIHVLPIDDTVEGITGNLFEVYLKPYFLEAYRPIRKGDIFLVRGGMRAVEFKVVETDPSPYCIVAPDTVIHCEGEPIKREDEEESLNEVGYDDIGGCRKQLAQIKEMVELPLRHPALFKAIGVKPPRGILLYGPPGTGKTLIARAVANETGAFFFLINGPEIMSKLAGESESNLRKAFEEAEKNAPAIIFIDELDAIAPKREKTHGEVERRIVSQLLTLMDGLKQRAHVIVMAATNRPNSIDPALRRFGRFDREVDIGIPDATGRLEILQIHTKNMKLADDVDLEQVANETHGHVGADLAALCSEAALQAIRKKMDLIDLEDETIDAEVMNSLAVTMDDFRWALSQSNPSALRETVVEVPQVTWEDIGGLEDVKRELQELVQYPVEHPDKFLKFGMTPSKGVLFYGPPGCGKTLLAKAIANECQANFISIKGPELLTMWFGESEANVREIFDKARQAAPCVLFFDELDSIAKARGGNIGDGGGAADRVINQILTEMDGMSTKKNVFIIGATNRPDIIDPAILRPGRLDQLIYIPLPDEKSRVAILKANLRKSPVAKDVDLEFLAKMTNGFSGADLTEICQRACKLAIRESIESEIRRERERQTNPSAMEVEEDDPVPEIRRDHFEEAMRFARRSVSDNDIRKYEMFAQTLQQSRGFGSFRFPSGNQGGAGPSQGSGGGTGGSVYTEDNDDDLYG
TbHK1 inh: Trypanosoma brucei hexokinase 1 inhibitors, primary screen, biochemical, G6PDH-coupled NADH absorbance, MLSCN library | hexokinase 1 [Trypanosoma brucei] | hit rate 0.11% among 220,000 | recombinant TbHK1, G6PDH-coupled NADH A340 | inhibition, % at 10 µM;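 active = inhibition of 50% or more in the single-dose primary screen; inactive = inhibition below 50%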
S1P3 antagonist: S1P3 receptor antagonists, primary screen, cell-based; Sphingosine 1-phosphate receptor 3 (Homo sapiens), Q99500; CHO S1P3 NFAT-BLA reporter, FRET fluorescence, antagonist mode; inhibition, % at 4.98 µM; hit rate 0.27% among 170,000; AID 485, 2006;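 active = inhibition above the plate cutoff, the mean inhibition of test wells on that plate plus 3 SD, cut at about 28% in these data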;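 note: cells challenged with S1P at its EC80 of 0.8 µM; blue over green emission ratio from cleaved BLA substrate after 4 h stimulation; 0% = S1P-stimulated wells and 100% = unstimulated DMSO-only wells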
G6PDH counter: L. mesenteroides G6PDH inhibitors, counter-screen for G6PDH-coupled screening assays, biochemical, Leuconostoc mesenteroides enzyme. glucose-6-phosphate dehydrogenase [Leuconostoc mesenteroides]. AID 1020, 2008. hit rate 0.12% among 200,000. Purified L. mesenteroides G6PDH, diaphorase/resazurin coupled fluorescence, 45 min. inhibition, % at 5 µM; in the data active = inhibition above about 50%
p97 confirm: p97 ATPase inhibitors, retest, confirmation, biochemical. shares compounds with p97 ATPase inh. recombinant p97 ATPase, Kinase-Glo ATP luminescence. inhibition, % at 8 µM. hit rate 44% among 760;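 active = percent inhibition of p97 ATPase above a set limit, the primary screen's mean plus 3 SD, cut at about 15% in these data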;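 note: 0% = DMSO wells and 100% = wells lacking p97 protein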
The depositor's hits bear a star.

Screening COc1ccc(CCn2c3c(c(=O)[nH]c2=O)C(NC(=O)c2cccs2)(C(F)(F)F)C(=O)N3)cc1OC (configuration not stated) returned DTT redox prof 2.4, p97 ATPase inh 27.3*, TbHK1 inh -7.5, G6PDH counter 6.0 and p97 confirm 7.8.
`CN(Cc1ccccc1)C(=O)COc1ccc(-c2nnco2)cc1` gave DTT redox prof -0.3, p97 ATPase inh 1.2, TbHK1 inh 2.8, S1P3 antagonist -1.7 and G6PDH counter 6.4.
`Cc1[nH]c2ccccc2c1/C=N/NC(=O)c1cccs1` gave DTT redox prof 0.4, p97 ATPase inh 16.4*, TbHK1 inh -42.3, S1P3 antagonist -4.3, G6PDH counter 8.3 and p97 confirm 22.3*.
O=C(CSc1nnc(Cn2c(=O)sc3ccccc32)n1-c1ccccc1)N1CCCC1 was read as DTT redox prof -0.4, p97 ATPase inh -2.2, TbHK1 inh -0.5, S1P3 antagonist 16.8 and G6PDH counter -2.0.
`CCC(=O)NC(C)C(c1cccs1)N1CCN(c2ccccc2)CC1` (configuration not stated) gave DTT redox prof 2.5, p97 ATPase inh 1.8, TbHK1 inh -0.8, S1P3 antagonist -19.8 and G6PDH counter -0.7.
Screening COc1ccc(-c2nnc3ccc(SCC(=O)NCc4ccco4)nn23)cc1OC returned DTT redox prof 1.9, p97 ATPase inh 7.1, TbHK1 inh -22.3, S1P3 antagonist -12.8 and G6PDH counter 1.5.
Screening Cc1ccc(N2C(=O)C3C4C=CC(C4)C3C2=O)cc1C (configuration not stated) returned DTT redox prof -1.5, p97 ATPase inh 5.8, TbHK1 inh 5.8 and G6PDH counter 1.4.
O=C(CN1C(=O)c2ccccc2C1=O)c1ccccc1 was read as DTT redox prof -1.2, p97 ATPase inh 1.8, TbHK1 inh 1.0 and G6PDH counter 1.4.
For Cc1cc(/C=N/NC(N)=S)c(O)c(/C=N/NC(N)=S)c1 the results were p97 ATPase inh 19.1*, TbHK1 inh -6.4, S1P3 antagonist -2.4 and p97 confirm 20.1*.
For COc1cc(OC)c(OC)cc1/C=C/C(=O)c1ccc(NS(=O)(=O)c2ccc(C)cc2)cc1 the results were DTT redox prof 0.1, p97 ATPase inh 10.5, TbHK1 inh -22.7, S1P3 antagonist 18.0 and G6PDH counter -3.6.
For O=C(O)c1ccc2nc(-c3ccco3)c(-c3ccco3)nc2c1 the results were DTT redox prof 0.0, p97 ATPase inh 25.9*, TbHK1 inh -18.1, S1P3 antagonist -5.7, G6PDH counter 43.0 and p97 confirm 0.8.
For CC(C)Cc1nn2c(N)c(/C=C3\C=Nc4ccccc43)c(=O)nc2s1 the results were DTT redox prof -0.9, p97 ATPase inh 16.3*, TbHK1 inh -9.1, S1P3 antagonist 0.6, G6PDH counter 4.5 and p97 confirm 11.6.
Screening CN(C)S(=O)(=O)c1cccc(NC(=O)c2cc(-c3cccs3)nn2-c2ccccc2)c1 returned DTT redox prof 0.2, p97 ATPase inh 25.9*, TbHK1 inh -6.8, S1P3 antagonist 3.3, G6PDH counter 13.1 and p97 confirm 5.5.
For O=C(N/N=C/c1c[nH]c2ccccc12)c1cc(-c2ccc(-c3ccccc3)cc2)n[nH]1 the results were DTT redox prof -4.0, p97 ATPase inh 17.1*, TbHK1 inh -9.6, G6PDH counter -3.5 and p97 confirm 10.9.
O=C1C2C3C=CC(C4CC34)C2C(=O)N1c1cc(Cl)ccn1 (configuration not stated) was read as p97 ATPase inh -4.4, TbHK1 inh 0.5 and S1P3 antagonist 15.5.
`O=c1c2c3nc4ccccc4nc3n(Cc3ccccc3)c2ncn1Cc1ccco1` gave DTT redox prof 2.4, p97 ATPase inh 16.4*, TbHK1 inh -10.8, S1P3 antagonist 3.0, G6PDH counter 7.8 and p97 confirm 34.0*.
COc1cc(/C=C2\CC/C(=C\c3cc(OC)c(OC)c(OC)c3)C2=O)cc(OC)c1OC was read as DTT redox prof 4.3, p97 ATPase inh 0.2, TbHK1 inh -4.0, S1P3 antagonist -18.8 and G6PDH counter 1.7.
C=CCNC(=S)Nc1ccc2nsnc2c1 was read as DTT redox prof -0.2, p97 ATPase inh 28.6*, TbHK1 inh -18.2, S1P3 antagonist 6.3, G6PDH counter 25.1 and p97 confirm 1.0.
Screening COc1ccc(-c2cc(N)n(S(=O)(=O)c3c(F)c(F)c(F)c(F)c3F)n2)cc1OC returned DTT redox prof 0.1, p97 ATPase inh 21.9*, TbHK1 inh 1.2, S1P3 antagonist -0.4, G6PDH counter 2.3 and p97 confirm 25.6*.
Screening CSCCC(NS(=O)(=O)c1ccc(Cl)cc1)C(=O)OCC(=O)NC12CC3CC(CC(C3)C1)C2 (configuration not stated) returned DTT redox prof 0.2, p97 ATPase inh 22.4*, TbHK1 inh -0.6, G6PDH counter 4.0 and p97 confirm -2.5.
Screening Cc1[nH]c2ccccc2c1/C=N/NC(=O)c1cc(C(C)C)[nH]n1 returned p97 ATPase inh 17.3*, TbHK1 inh -63.5, S1P3 antagonist -4.9 and p97 confirm 17.4*.
For NS(=O)(=O)c1ccc(Oc2ccc(S(N)(=O)=O)cc2)cc1 the results were DTT redox prof -0.1, p97 ATPase inh 1.3, TbHK1 inh 7.6, S1P3 antagonist -6.8 and G6PDH counter 6.1.
For O=C(O)/C=C/C(=O)NCCNc1ncc(C(F)(F)F)cc1Cl the results were DTT redox prof -2.0, p97 ATPase inh -4.1, TbHK1 inh -1.0, S1P3 antagonist 1.9 and G6PDH counter 13.5.
Cc1ccc(NC(=O)CN2C(=O)N/C(=C/c3cccn3-c3ccc(C(=O)O)cc3)C2=O)cc1 was read as DTT redox prof -0.2, p97 ATPase inh 17.1*, TbHK1 inh 0.4, S1P3 antagonist -6.3, G6PDH counter -9.0 and p97 confirm 31.6*.
For COC(=O)CC1C(=O)NCCN1C(=O)c1sc2ccccc2c1Cl (configuration not stated) the results were p97 ATPase inh -4.6, TbHK1 inh 0.2 and S1P3 antagonist -4.9.
For CC(=O)Nc1cn(-c2ccccc2)nc1-c1ccccc1 the results were DTT redox prof -0.6, p97 ATPase inh 0.1, TbHK1 inh -4.3, S1P3 antagonist -11.2 and G6PDH counter -1.3.
Cc1cccc(NC(=O)C2C(c3ccccc3)C2(Cl)Cl)c1 (configuration not stated) was read as DTT redox prof -0.3, p97 ATPase inh 18.6*, TbHK1 inh 3.9, S1P3 antagonist 14.7, G6PDH counter 7.0 and p97 confirm 36.9*.
`Oc1[nH]c(=S)sc1/C=C1\C(c2ccccc2)=Nc2ccccc21` gave DTT redox prof 1.0, p97 ATPase inh 22.7*, TbHK1 inh -5.7, S1P3 antagonist -23.3, G6PDH counter 6.1 and p97 confirm 53.2*.
For COC(=O)[C@H](Cc1ccccc1)NC(=O)Nc1ccc(C)cc1 the results were DTT redox prof 1.3, p97 ATPase inh 1.2, TbHK1 inh 5.8 and G6PDH counter 7.5.
Screening CC(C)c1nnc(NC(=O)C2CCCCC2)s1 returned DTT redox prof -0.4, p97 ATPase inh 15.8*, TbHK1 inh 0.2, S1P3 antagonist 93.9*, G6PDH counter 8.7 and p97 confirm 2.2.

Compound activity from PubChem.
